Source: PubChem BioAssay (Tox21)
Where “and” joins values, the source holds several entries; their conditions need not be identical. Equal values may be shown once. Inconclusive results are not listed. Where a call stands in place of a potency, no number is given. Calls of active or inactive are those of the source. Unless noted, calls come from the whole dose curve; as a rule, active = well fitted curve in the direction sought with a large enough effect in the repeat runs; inconclusive = weak or mixed curves; inactive = no such curve, though single readings can be large; an effect the other way counts as inactive or inconclusive.

Legend:
[1] = qHTS assay to identify small molecule antagonists of the sonic hedgehog signaling (Shh) pathway (AID 1259369; calls by dose curve; note: potency is the fitted concentration of half-maximal effect; nearly all actives have a fitted effect of over 45% in size)
Procedure, shortened: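 NIH/3T3 stable Gli1-Luc clone, 2,000 cells/well, 4hr settle; cpd + conditioned medium 24hr; Luc reagent 30min RT; luminescence.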

[2] = qHTS assay to identify small molecule agonists of the estrogen receptor beta (ER-beta) signaling pathway - cell viability counter screen (AID 1259380); note: nearly all actives have a fitted effect of over 30% in size; note: potency is the fitted concentration of half-maximal effect
Procedure, shortened: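 Measured: luminescence from CellTiter-Glo after 30 min at room temperature, added to wells already read for the LiveBLAzer FRET reporter (2 hr substrate); ER-beta-UAS-bla HEK293T cells had 16 hr compound treatment at 37C, 5% CO2.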

[3] = target: Androgen receptor (Homo sapiens) (UniProt P10275); assay: qHTS assay to identify small molecule agonists of the androgen receptor (AR) signaling pathway in the presence of an antagonist (AID 1259381; calls by dose curve; note: nearly all actives have a fitted effect of over 15% in size)
Procedure, shortened: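 Luminescent ONE-Glo read, 30min at room temperature, follows 16hr compound exposure (15 concentrations) of MDA-kb2 cells at 37C, 0% CO2, with nilutamide added at 3.0uM final.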

[4] = qHTS assay to identify small molecule antagonists of the estrogen receptor beta (ER-beta) signaling pathway - cell viability counter screen (AID 1259382); note: nearly all actives have a fitted effect of over 55% in size; note: potency is the fitted concentration of half-maximal effect
Procedure, shortened: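 Readout: luminescence, CellTiter-Glo, same wells as bla assay. System: ER-beta-UAS-bla GripTite HEK293T, 2% charcoal-stripped FBS. Exposure: compounds plus 1nM 17-beta-estradiol, 16 hr, 37C.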

[5] = target: Estrogen receptor (Homo sapiens) (UniProt P03372); assay: qHTS assay to identify small molecule agonists of the estrogen receptor alpha (ER-alpha) signaling pathway in the presence of an antagonist (AID 1259383; calls by dose curve; note: top concentration of the series differs between compounds; nearly all actives have a fitted effect of over 15% in size)
Procedure, shortened: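 Quantitative HTS confirmation: compounds titrated at 15 concentrations onto estrogen-deprived VM7Luc4E2 cells carrying a four-ERE luciferase construct, with ICI-182,780 present at 10.0nM final. Signal is luminescence after 22hr exposure.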

[6] = target: Thyrotropin receptor (Homo sapiens) (UniProt P16473); assay: qHTS assay to identify small molecule antagonists of the thyroid stimulating hormone receptor (TSHR) signaling pathway (AID 1259385; calls by dose curve; note: nearly all actives have a fitted effect of over 20% in size; note: potency is the fitted concentration of half-maximal effect)
Procedure, shortened: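 TSHR-HEK293 cells were plated and held 18 h at 37C/5% CO2, then given compound plus Ro20-1724 and stimulated with TSH at 1.5 ng/mL final. After 30 min at room temperature, cAMP was detected with cAMP-d2/anti-cAMP-cryptate (1 h) by fluorescence.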

[7] = qHTS assay to identify small molecule agonists of the estrogen receptor alpha (ER-alpha) signaling pathway in the presence of an antagonist - cell viability counter screen (AID 1259386);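 note: cells exposed to compounds for 22 h at 37 °C before the viability read; nearly all actives have a fitted effect of over 30% in size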; note: potency is the fitted concentration of half-maximal effect
Procedure, shortened: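 The test measures whether compounds kill ER-alpha reporter cells (VM7Luc4E2) under antagonist co-treatment (ICI-182,780, 10.0nM). Fluorescence from CellTiter-Fluor is read after a 22hr exposure.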

[8] = qHTS assay to identify small molecule antagonists of the progesterone receptor (PR) signaling pathway - cell viability counter screen (AID 1346798); note: nearly all actives have a fitted effect of over 50% in size; note: potency is the fitted concentration of half-maximal effect
Procedure, shortened: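 In the same plates used for the beta-lactamase readout, cell viability of compound- and R5020-treated PR-UAS-bla HEK293T cells (16 hr, 37C) was assessed by CellTiter-Glo luminescence.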

[9] = qHTS assay to identify small molecule antagonists of the TGF-beta/Smad signaling pathway - cell viability counter screen (AID 1346824); note: nearly all actives have a fitted effect of over 50% in size; note: potency is the fitted concentration of half-maximal effect
Procedure, shortened: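 SBE-bla HEK 293T cells were plated overnight at 37 C, then given compounds in DMSO plus TGF-beta1 (added as 0.25 ng/mL solution) for 5 hr. After the bla read, CellTiter-Glo was added to the same wells and luminescence read after 30 min at room temperature.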

[10] = qHTS assay to identify small molecule agonists of the TGF-beta/Smad signaling pathway - cell viability counter screen (AID 1346829); note: nearly all actives have a fitted effect of over 45% in size; note: potency is the fitted concentration of half-maximal effect
Procedure, shortened: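 Cytotoxicity counter screen: CellTiter-Glo luminescence (30 min, room temperature) measured in the SBE-bla HEK 293T reporter wells after 5 hr compound treatment at 37 C and the 2 hr substrate step.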

[11] = target: Thyrotropin-releasing hormone receptor (Homo sapiens) (UniProt P34981); assay: qHTS assay to identify small molecule antagonists of the thyrotropin-releasing hormone receptor (TRHR) signaling pathway (AID 1346877; active = well fitted inhibition curve with a large enough effect in the repeat runs, not every such curve was filed as active; note: potency is the fitted concentration of half-maximal effect)
Procedure, shortened: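 Overnight-plated (18 h, 37 °C) HEK293 cells expressing TRHR were dye-loaded 2 h, treated with compound, then stimulated with TRH at 1 nM final. Fluorescence intensity was captured every second for 3 min.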

[12] = target: Thyrotropin-releasing hormone receptor (Homo sapiens) (UniProt P34981); assay: qHTS assay to identify small molecule agonists of the thyrotropin-releasing hormone receptor (TRHR) signaling pathway (AID 1346891; calls by dose curve; note: potency is the fitted concentration of half-maximal effect; for activation: series mostly up to about 58 µM)
Procedure, shortened: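 Readout was intracellular calcium fluorescence in TRHR-Hek293 cells. Cells were incubated 18 h, dye-loaded 2 h at 37 °C, and treated with compound in agonist mode.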

[13] = qHTS assay to identify small molecule agonists or antagonists of the thyroid stimulating hormone receptor (TSHR) signaling pathway - wild type cell line counter screen (AID 1259384; calls by dose curve)
Procedure, shortened: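 Wild-type HEK293 cells were plated 18 h at 37 C/5% CO2, pin-dosed with compound plus Ro20-1724 medium, held 30 min at room temperature, then given cAMP-d2 and anti-cAMP-cryptate; fluorescence was read after 1 h. Fifteen concentrations, triplicate.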

[14] = target: Progesterone receptor (Homo sapiens) (UniProt P06401); assay: qHTS assay to identify small molecule agonists of the progesterone receptor (PR) signaling pathway (AID 1346784; calls by dose curve; note: nearly all actives have a fitted effect of over 30% in size)
Procedure, shortened: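 Reporter assay, GripTite PR-UAS-bla HEK 293T cells: 16 hr exposure to DMSO-dissolved compounds at 37C, 5% CO2, in steroid-depleted (2% charcoal-stripped FBS) medium; beta-lactamase measured by FRET fluorescence.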

[15] = qHTS assay to identify small molecule agonists of the TGF-beta/Smad signaling pathway (AID 1346859; active = well fitted activation curve with a large enough effect in the signal ratio in the repeat runs, not every such curve was filed as active; the % refers to the signal ratio; note: series mostly up to about 77 µM)
Procedure, shortened: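 Screening used HEK 293T SBE-bla cells at 4,000/well. Test agents: 5 hr, 37 C. Detection: FRET substrate, 2 hr RT, then excitation 405 nm with emissions at 460 and 530 nm.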

[16] = target: Progesterone receptor (Homo sapiens) (UniProt P06401); assay: qHTS assay to identify small molecule antagonists of the progesterone receptor (PR) signaling pathway (AID 1346795; active = well fitted inhibition curve with a large enough effect in the signal ratio in the repeat runs, not every such curve was filed as active; the % refers to the signal ratio; note: potency is the fitted concentration of half-maximal effect)
Procedure, shortened: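 Stimulus R5020 at 1 nM final; cells HEK293T PR-UAS-bla; medium with 2% charcoal-stripped FBS; compound exposure 16 hr at 37C, 5% CO2; detection by FRET beta-lactamase substrate, 2 hr, room temperature.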

[17] = qHTS assay to identify small molecule agonists of the progesterone receptor (PR) signaling pathway - cell viability counter screen (AID 1346799; calls by dose curve; note: nearly all actives have a fitted effect of over 45% in size)
Procedure, shortened: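 Multiplexed viability read: CellTiter-Glo luminescence, 30 min RT, following LiveBLAzer FRET measurement on PR-UAS-bla HEK293T cells exposed to compounds 16 hr.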

[18] = qHTS assay to identify small molecule agonists of the androgen receptor (AR) signaling pathway in the presence of an antagonist - cell viability counter screen (AID 1259379); note: nearly all actives have a fitted effect of over 25% in size; note: potency is the fitted concentration of half-maximal effect
Procedure, shortened: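 MDA-kb2 viability measured by CellTiter-Fluor fluorescence in the same wells as the luciferase signal; nilutamide 3.0uM final; 15-point compound titration; 16 hr at 37C.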

[19] = target: Estrogen receptor beta (Homo sapiens) (UniProt Q92731); assay: qHTS assay to identify small molecule agonists of the estrogen receptor beta (ER-beta) signaling pathway (AID 1259377; active = well fitted activation curve with a large enough effect in the signal ratio in the repeat runs, not every such curve was filed as active; the % refers to the signal ratio)
Procedure, shortened: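 Reporter cells (HEK293T, ER-beta-UAS-bla) receive compounds or DMSO after a 6 hr pre-incubation. They then incubate 16 hr at 37C/5% CO2, and fluorescence from LiveBLAzer B/G substrate is measured after 2 hours at room temperature.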

Sequence of Progesterone receptor (Homo sapiens) (P06401 whole entry, looked up): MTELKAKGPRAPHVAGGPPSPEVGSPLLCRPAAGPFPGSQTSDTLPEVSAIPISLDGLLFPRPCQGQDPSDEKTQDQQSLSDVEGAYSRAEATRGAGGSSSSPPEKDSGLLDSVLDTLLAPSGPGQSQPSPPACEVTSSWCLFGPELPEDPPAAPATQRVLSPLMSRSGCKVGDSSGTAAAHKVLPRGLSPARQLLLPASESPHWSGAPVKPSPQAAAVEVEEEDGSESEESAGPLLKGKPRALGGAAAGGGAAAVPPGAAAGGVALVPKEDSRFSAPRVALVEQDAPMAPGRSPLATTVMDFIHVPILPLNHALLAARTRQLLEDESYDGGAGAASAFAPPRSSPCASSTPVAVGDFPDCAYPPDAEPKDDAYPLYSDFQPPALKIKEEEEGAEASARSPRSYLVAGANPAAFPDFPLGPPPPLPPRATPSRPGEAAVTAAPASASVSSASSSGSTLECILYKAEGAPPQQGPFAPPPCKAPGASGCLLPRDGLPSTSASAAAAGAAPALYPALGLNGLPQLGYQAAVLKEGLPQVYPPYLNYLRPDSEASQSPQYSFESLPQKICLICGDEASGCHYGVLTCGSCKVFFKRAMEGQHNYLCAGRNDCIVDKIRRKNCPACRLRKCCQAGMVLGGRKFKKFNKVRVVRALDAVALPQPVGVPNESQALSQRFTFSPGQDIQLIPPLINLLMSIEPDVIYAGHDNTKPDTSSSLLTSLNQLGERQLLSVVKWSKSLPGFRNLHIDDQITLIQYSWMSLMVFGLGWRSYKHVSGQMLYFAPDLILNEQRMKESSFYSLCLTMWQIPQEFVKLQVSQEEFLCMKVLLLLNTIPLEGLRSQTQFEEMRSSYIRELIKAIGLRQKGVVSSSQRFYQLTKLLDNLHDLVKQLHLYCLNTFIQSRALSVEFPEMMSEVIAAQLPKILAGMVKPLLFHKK
Sequence of Androgen receptor (Homo sapiens) (P10275 whole entry, looked up): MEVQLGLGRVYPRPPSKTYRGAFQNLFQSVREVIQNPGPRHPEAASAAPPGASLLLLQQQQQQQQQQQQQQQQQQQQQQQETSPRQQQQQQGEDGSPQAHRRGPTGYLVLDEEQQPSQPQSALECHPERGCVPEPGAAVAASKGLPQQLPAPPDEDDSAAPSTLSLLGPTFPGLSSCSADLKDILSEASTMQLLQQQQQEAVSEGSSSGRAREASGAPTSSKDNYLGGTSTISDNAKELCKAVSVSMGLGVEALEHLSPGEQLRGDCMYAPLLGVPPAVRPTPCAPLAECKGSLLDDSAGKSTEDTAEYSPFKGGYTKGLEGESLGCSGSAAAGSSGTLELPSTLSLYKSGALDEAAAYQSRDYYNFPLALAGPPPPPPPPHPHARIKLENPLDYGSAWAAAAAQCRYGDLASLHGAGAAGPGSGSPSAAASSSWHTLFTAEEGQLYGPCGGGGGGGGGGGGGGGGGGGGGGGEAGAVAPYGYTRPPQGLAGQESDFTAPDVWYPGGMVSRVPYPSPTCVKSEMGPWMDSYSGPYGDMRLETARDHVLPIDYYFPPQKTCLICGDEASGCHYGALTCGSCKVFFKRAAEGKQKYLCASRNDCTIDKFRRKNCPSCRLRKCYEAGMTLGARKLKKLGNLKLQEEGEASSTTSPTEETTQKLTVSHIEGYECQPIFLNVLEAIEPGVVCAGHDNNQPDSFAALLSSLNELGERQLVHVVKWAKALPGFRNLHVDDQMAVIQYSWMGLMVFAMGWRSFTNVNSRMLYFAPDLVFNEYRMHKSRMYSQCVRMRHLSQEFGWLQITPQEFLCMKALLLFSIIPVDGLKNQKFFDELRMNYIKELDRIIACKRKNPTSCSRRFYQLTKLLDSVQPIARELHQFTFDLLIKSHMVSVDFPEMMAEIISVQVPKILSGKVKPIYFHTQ
Sequence of Estrogen receptor (Homo sapiens) (P03372 whole entry, looked up): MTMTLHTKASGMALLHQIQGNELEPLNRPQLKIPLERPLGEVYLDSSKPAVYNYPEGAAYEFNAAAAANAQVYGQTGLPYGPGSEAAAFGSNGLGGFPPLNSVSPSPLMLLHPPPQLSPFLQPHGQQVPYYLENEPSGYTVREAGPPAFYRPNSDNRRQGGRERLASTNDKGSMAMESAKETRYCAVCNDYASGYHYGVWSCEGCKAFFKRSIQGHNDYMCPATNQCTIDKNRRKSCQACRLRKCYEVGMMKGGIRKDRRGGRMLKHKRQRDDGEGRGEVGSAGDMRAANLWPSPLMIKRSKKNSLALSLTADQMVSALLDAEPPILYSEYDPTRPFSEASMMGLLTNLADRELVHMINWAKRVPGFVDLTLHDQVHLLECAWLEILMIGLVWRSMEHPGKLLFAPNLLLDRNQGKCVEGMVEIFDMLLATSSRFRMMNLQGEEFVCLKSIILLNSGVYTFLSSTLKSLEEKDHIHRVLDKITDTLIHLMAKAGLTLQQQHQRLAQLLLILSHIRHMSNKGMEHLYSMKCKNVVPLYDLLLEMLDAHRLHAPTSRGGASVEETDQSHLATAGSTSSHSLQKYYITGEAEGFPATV
Sequence of Thyrotropin receptor (Homo sapiens) (P16473 whole entry, looked up): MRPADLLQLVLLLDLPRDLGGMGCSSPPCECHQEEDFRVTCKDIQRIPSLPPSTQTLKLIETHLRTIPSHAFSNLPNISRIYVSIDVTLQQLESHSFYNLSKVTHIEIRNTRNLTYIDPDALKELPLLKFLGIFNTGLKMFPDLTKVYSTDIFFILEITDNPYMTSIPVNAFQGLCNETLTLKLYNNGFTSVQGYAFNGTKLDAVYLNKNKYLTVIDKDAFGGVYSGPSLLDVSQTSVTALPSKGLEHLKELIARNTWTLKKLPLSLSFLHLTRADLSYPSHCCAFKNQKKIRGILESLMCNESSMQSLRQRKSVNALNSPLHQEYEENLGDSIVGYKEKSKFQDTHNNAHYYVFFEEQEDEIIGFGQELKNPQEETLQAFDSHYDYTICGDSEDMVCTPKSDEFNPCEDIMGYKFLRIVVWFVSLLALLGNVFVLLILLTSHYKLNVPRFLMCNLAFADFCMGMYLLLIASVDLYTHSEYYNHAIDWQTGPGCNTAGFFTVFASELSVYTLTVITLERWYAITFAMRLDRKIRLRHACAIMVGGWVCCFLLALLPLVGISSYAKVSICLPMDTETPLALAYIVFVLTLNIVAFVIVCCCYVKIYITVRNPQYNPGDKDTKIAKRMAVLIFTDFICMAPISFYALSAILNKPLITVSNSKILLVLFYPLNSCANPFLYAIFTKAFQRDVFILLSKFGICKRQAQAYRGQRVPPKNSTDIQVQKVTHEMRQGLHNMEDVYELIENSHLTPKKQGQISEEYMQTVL
Sequence of Thyrotropin-releasing hormone receptor (Homo sapiens) (P34981 whole entry, looked up): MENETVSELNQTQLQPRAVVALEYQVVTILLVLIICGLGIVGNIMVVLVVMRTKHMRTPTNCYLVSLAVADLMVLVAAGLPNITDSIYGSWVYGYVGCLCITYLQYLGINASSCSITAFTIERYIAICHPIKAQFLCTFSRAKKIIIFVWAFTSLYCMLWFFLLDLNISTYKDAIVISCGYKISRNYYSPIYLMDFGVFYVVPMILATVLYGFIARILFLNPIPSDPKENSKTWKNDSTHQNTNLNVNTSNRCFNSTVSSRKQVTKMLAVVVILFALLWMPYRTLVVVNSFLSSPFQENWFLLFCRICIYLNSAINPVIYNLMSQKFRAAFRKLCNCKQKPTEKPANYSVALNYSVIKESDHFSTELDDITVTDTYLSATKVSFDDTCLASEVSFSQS
Sequence of Estrogen receptor beta (Homo sapiens) (Q92731 whole entry, looked up): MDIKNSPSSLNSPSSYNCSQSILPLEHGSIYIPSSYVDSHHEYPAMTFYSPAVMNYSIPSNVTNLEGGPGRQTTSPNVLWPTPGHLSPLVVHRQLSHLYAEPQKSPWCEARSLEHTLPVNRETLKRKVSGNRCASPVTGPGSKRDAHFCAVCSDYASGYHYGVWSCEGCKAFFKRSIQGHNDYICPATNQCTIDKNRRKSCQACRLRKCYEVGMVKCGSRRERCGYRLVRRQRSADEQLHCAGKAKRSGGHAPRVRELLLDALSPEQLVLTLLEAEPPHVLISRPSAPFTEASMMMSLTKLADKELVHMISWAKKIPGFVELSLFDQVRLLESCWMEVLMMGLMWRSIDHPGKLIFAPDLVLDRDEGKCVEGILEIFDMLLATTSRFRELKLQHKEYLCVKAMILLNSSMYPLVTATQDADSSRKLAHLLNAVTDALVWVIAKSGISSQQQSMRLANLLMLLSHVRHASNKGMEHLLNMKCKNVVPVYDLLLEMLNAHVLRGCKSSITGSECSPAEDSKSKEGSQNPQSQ

SMILES	Potency [1]	Potency [2]	Potency [3]	Potency [4]	Potency [5]	Potency [6]	Potency [7]	Potency [8]	Potency [9]	Potency [10]	Potency [11]	Potency [12]	Potency [13]	Potency [14]	outcome [15]	Potency [16]	Potency [17]	Potency [18]	Potency [19]
C=CC(=O)[O][Sn]([CH2]CCC)([CH2]CCC)[CH2]CCC	0.486 µM (active)	2.43 µM (active)	inactive	3.06 µM (active)	inactive	13.7 µM (active)	10.9 µM (active)	4.33 µM (active)	2.45 µM (active)	1.95 µM (active)	13.5 µM (active)	17.4 µM (active)	–	–	–	–	–	–	–
CNC(=O)O/N=C(\C)C(C)S(C)(=O)=O (stereo not given)	282 µM (active)	inactive	–	inactive	–	inactive	inactive	–	inactive	inactive	–	–	inactive	inactive	inactive	–	–	–	–
c1ccc(N=NNc2ccccc2)cc1	–	–	–	inactive	inactive	inactive	28.3 µM (active) and 27.3 µM (active)	inactive	inactive	inactive	inactive	inactive	inactive	inactive	inactive	56.4 µM (active) and 48.6 µM (active)	inactive	–	–
CO/N=C(\C(=O)OC)c1ccccc1CO/N=C(\C)c1cccc(C(F)(F)F)c1	–	–	–	inactive	–	–	30.6 µM (active)	inactive	–	–	inactive	inactive	inactive	inactive	inactive	6.86 µM (active)	–	12.2 µM (active)	–
CN1C2CCC(C)(C)C1CC(OC(=O)C(O)(c1cccs1)c1cccs1)C2 (stereo not given)	–	inactive	–	inactive	inactive	inactive	inactive	inactive	inactive	inactive	–	inactive	–	inactive	inactive	inactive	–	inactive	–
O=C(N[C@H]1N=C(c2ccccc2F)c2cccc3c2N(CC3)C1=O)c1cc2ccccc2[nH]1	–	–	–	inactive	–	inactive	inactive	inactive	inactive	–	–	inactive	inactive	inactive	inactive	inactive	–	inactive	inactive
Oc1cc(Cl)cc(Cl)c1	–	inactive	–	inactive	inactive	–	inactive	–	inactive	inactive	inactive	inactive	–	–	inactive	–	–	inactive	–
CCOP(=S)(OCC)Oc1cc(C)nc(N(CC)CC)n1	–	inactive	inactive	inactive	inactive	30.6 µM (active)	inactive	–	inactive	inactive	inactive	inactive	–	inactive	inactive	–	–	inactive	inactive
CCCCN(CCCC)C(=S)[S-].CCCCN(CCCC)C(=S)[S-].[Ni+2]	–	inactive	–	inactive	inactive	–	inactive	inactive	inactive	inactive	–	–	–	inactive	inactive	inactive	inactive	inactive	–
CC(C)NCC(O)c1ccccc1Cl (stereo not given)	–	inactive	inactive	inactive	inactive	–	inactive	–	inactive	inactive	inactive	inactive	–	inactive	inactive	inactive	–	inactive	–
